Compound activity: PubChem BioAssay, National Center for Advancing Translational Sciences (NCATS)
TDP43 rescue: qHTS of TDP-43 Inhibitors. TDP-43 expressing yeast growth rescue, BacTiter-Glo, 24 h. Potency, µM (series often up to 46.1 µM), without a hit: at the top dose growth rescue (activation), actives largely listed as activators. AID 652104, 2013. 410,000 tested, 1.8% active; also: % of control where 0% means no effect; nearly all actives have a fitted effect of over 50% in size
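Yeast cells expressing TDP-43 under galactose induction are exposed to compounds for 24 hr at 30 deg C. BacTiter-Glo luminescence measures growth, so protective compounds score as activators.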
ClpP mod: qHTS Assay for Activators of ClpP. Potency, µM (highest dose often 57.5 µM), inactives show top-dose activity change, negative = active. ATP-dependent Clp protease proteolytic subunit (Bacillus subtilis (strain 168)), P80244. purified B. subtilis ClpP, FRET peptide cleavage, 20 min. 340,000 tested, 1.9% active; active = well fitted falling curve with a large enough effect; inconclusive = small, poorly fitted or top-dose-only effect; inactive = no such curve, though single readings can be large or run the other way; also: the source files actives as falling curves though it sought activators and does not explain the sign; nearly all actives have a fitted effect of over 65% in size
Target sequence (P80244 whole entry, looked up): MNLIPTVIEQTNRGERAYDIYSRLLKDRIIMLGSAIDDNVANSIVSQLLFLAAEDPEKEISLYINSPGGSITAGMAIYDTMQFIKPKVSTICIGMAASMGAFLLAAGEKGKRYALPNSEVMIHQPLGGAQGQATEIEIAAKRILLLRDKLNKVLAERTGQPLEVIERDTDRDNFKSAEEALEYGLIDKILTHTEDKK
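Purified B. subtilis ClpP, 10 microg/mL final in Tris/HCl pH8 with KCl, BSA, glycerol and Tween-20, cleaved an Abz/nitrotyrosine-quenched decapeptide. Fluorescence (ex 320, em 430) was read at 0 and 20 min at room temperature. Delta was normalized to 5.8 microM ADEP and DMSO/no-enzyme controls.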
Abeta yeast res: qHTS for compounds that reverse cellular toxicity of Amyloid beta (A-beta) peptide in yeast: Primary Screen; yeast expressing A-beta42, growth rescue, OD600, 48 h; response scale: 0% DMSO, 100% iron-clioquinol control; Potency, µM (titrated, usually from 46.1 µM), usual class: activators; 410,000 tested, 0.063% active; AID 1347071, 2019; also: nearly all actives have a fitted effect of over 55% in size
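Growth rescue measured by 600 nm absorbance after 48 h yeast culture at 30 C with compound. Values normalized between DMSO and an equimolar ferric chloride plus clioquinol control.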
FUS yeast rescue: qHTS for Suppressors of FUS Proteinopathy: Primary screen using FUS-linked yeast assay; AID 1347120, 2019; Potency, µM (titrated, usually from 76.6 µM), most hits filed as activators; 390,000 tested, 0.24% active; S. cerevisiae FUS-expressing, growth rescue, OD600, 24 h;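 also: plate controls were DMSO vehicle for no effect and reference control for full effect; nearly all actives have a fitted effect of over 55% in size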
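Cultures pregrown in 2.5% raffinose medium are shifted to minimal medium containing 2% galactose to express toxic FUS. Compounds are tested at several concentrations. After 24hr at 30C, growth is quantified at 600 nm absorbance.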
aSyn rescue: qHTS of alpha-syn Inhibitors. AID 652106, 2013. 370,000 tested, 0.14% active. Potency, µM (highest dose often 46.1 µM), without a hit: top-dose growth rescue (activation), actives largely listed as activators. Yeast expressing alpha-synuclein, growth rescue, BacTiter-Glo, 24 h; also: % of control where 0% means no effect; nearly all actives have a fitted effect of over 65% in size
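Rescue of yeast growth: cells expressing toxic alpha-synuclein, induced in galactose at OD600 0.02, incubated with compound 24 h at 30 C. ATP luminescence quantified growth; inhibitors of toxicity appear as activators.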
Mm-Cpn inhibitor: Inhibitors of TCP-1 ring complex (TRiC) of Methanococcus maripaludis (MmCpn): qHTS. Potency, µM (titrated, usually from 76.9 µM), inactives show at the highest dose activity, negative = inhibition, most hits filed as inhibitors. Chaperonin Mm-Cpn (Methanococcus maripaludis). 330,000 tested, 0.031% active. purified Mm-Cpn ATPase, ADP Transcreener TR-FRET; also: % is scaled to controls: 0 for no effect and ±100 for the full control effect; nearly all actives have a fitted effect of over 80% in size
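ATPase read-out: TR-FRET ADP immunoassay (anti-ADP Eu cryptate vs ADP-d2), ex 320 nm, em 590/665 nm; signal drops as ADP forms. Enzyme 25 nM, ATP 10 uM, 30 min at 37°C after 10 min compound preincubation.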
* marks the source's active call; other numbers are inactive results; i = inactive; ? = inconclusive; · = not tested or not shown; [ ] = dose if it differs, or a comment. Shown are actives, neighbours in structure and some others; about 3.6% of the full set was active somewhere. Unless noted, calls follow the shape of the dose curve; as a rule, active = well fitted curve in the direction sought with a large enough effect; inconclusive = small, poorly fitted or top-dose-only effect, or another doubt; inactive = no such curve, though single readings can be large; an effect the other way counts as inactive or inconclusive. Potency is read from the fitted curve at half-maximal effect.

SMILES	TDP43 rescue	ClpP mod	Abeta yeast res	FUS yeast rescue	aSyn rescue	Mm-Cpn inhibitor
COc1ccc(C)cc1NC(=O)c1nnn(-c2c(C)cccc2C)c1C	22%	?	i	i	·	·
CCn1cc(/C=N/NS(=O)(=O)c2ccc(C)cc2)c(C)n1	-31%	-3%	i	·	-2%	1%
COc1ccc(OC)c(NC(=O)c2ccc(OC3CSC3)cc2)c1	13µM*	-2%	?	i	-10%	2%
Cc1cn(-c2cc(NC(=O)c3ccc(C)c(Nc4nccc(-c5cccnc5)n4)c3)cc(C(F)(F)F)c2)cn1	·	·	·	i	·	·
COc1cc2c(O)c3c(c(-c4ccc5c(c4)OCO5)c2cc1OC)C(=O)OC3	-17%	?	i	8.9µM*	-10%	1%
Cc1cc(C)nc(Sc2ncnc3c2oc2ccccc23)n1	22µM*	-7%	i	i	13%	-10%
O=C(O)CN1C(=O)/C(=C\c2cccc(OCc3ccc(Cl)cc3)c2)SC1=S	?	-2%	?	i	14%	0%
COc1ccc(N2C(=O)c3ccccc3NC23CCC(C)CC3)cc1 (stereo not drawn)	-11%	?	i	i	-4%	0%
CCc1nc(NCCN)c(C#N)c2c1CSC(C)(C)C2	17%	22µM*	i	i	6%	?
Cc1cc(=O)n(Cc2c(F)cccc2Cl)c2c1c(C)nn2C	20%	0%	i	i	·	·
CCOc1ccccc1CNC(=O)c1oc2ccc3c(c2c1C)C(=O)CC(C)(C)O3	9%	-8%	i	?	·	·
CCOC(=O)c1sc2nc(N3CCOCC3)c3c(c2c1N)CCC3	21%	97%	i	i	-12%	-8%
CCOC(=O)C1=C(C)NC(C)=C(C(=O)OCC)C1C(=O)O	18%	0%	i	i	3%	0%
Cc1cccn2c(=O)c(/C=C(\C#N)C(=O)NC3CCS(=O)(=O)C3)c(N3CCC(C)CC3)nc12 (stereo not drawn)	20%	?	i	?	1%	-6%
O=C(N/N=C/c1ccc(F)c(F)c1)c1cc2c(s1)-c1ccccc1CC2	?	32µM*	i	i	10%	2%
CC(Oc1ccccc1)C(=O)Nc1ccc(C(=O)OCc2cc(=O)n3ccsc3n2)cc1 (stereo not drawn)	20µM*	?	i	?	·	·
Fc1ccccc1Cn1c(-c2ccccc2)nc2ccccc21	22µM*	-17%	i	i	·	·
COC(=O)C1=NN(C(=O)c2ccc(Cl)cc2)C(O)(c2ccccc2)C1 (stereo not drawn)	27%	-1%	i	i	20µM*	0%
Nc1c(C(=O)Nc2ccccc2F)sc2nc(-c3cccnc3)ccc12	?	0%	i	i	8%	-4%
CC12CN3CC(C)(CN(C1)C3c1ccc([N+](=O)[O-])o1)C2 (stereo not drawn)	11µM*	1%	i	i	-58%	1%
COCn1c(-c2cccc(Br)c2)nc2ccccc21	-17%	?	i	i	-14%	-2%
O=c1[nH]c(=O)n(Cc2ccccc2)c2nc(-c3ccco3)cc(C(F)(F)F)c12	1%	14µM*	i	i	1%	1%
Cc1cc(C)c(-c2csc(NC(=O)C3=COCCO3)n2)c(C)c1	?	·	i	i	-4%	-6%
CNC(=O)c1c(NC(=O)/C=C/c2ccccc2)sc2c1CCC2	18µM*	0%	i	i	-30%	·
CC(CNC(=O)c1sc2ncccc2c1-n1cccc1)c1ccccc1 (stereo not drawn)	25%	0%	i	i	·	·
SMILES	TDP43 rescue	ClpP mod	Abeta yeast res	FUS yeast rescue	aSyn rescue	Mm-Cpn inhibitor
CC(C)Oc1ccc(F)cc1-c1cc(C(=O)NCc2cccs2)[nH]n1	35µM*	0%	i	?	28%	·
CNC(=O)Cn1ncc2c3ccccc3n(C)c2c1=O	18%	4%	i	i	1%	1%
CCCN1CCC(=O)N(CCC#N)CC1	·	0%	·	·	·	·
CCOC(=O)C1CCCN(c2nc3c(S(=O)(=O)c4ccc(Br)cc4)nnn3c3ccsc23)C1 (stereo not drawn)	-2%	11µM*	i	?	·	·
Nc1cnccn1	·	4%	·	·	·	·
Cc1ccc(CSc2nnc(-c3ccccn3)n2Cc2cccs2)cc1	35µM*	-1%	i	?	12%	·
CC1=NNC(=O)/C1=C\c1cn(-c2ccccc2)nc1-c1ccc(F)cc1	11µM*	-1%	i	?	-70%	4%
CC(C)c1cc(-c2nc(-c3ccc(Br)cc3)no2)n[nH]1	?	0%	i	i	·	·
CCOc1ccc2nc(NC(=O)CSc3nc(SC)ns3)sc2c1	-5%	28µM*	i	·	3%	-1%
CCC1(C)Cc2c(sc3nc(NC)n(C)c(=O)c23)CO1 (stereo not drawn)	0%	14µM*	i	·	-5%	-5%
COc1ccc(/C=N/n2c(SC)nnc2-c2ccccc2)cc1C	16µM*	0%	i	i	4%	·
Cc1cc(N2CCC(C)CC2)n2ncc(-c3ccccc3)c2n1	16%	32µM*	i	i	0%	-3%
COc1cc2c(NC3CCN(C)CC3)nc(N3CCCN(C)CC3)nc2cc1OCCCCN(C)C	·	4%	·	·	3%	·
COc1ccc(N(C(=O)c2ccncc2)S(=O)(=O)c2ccc(Cl)cc2)cc1	0.89µM*	0%	i	i	10µM*	0%
Cc1cc(C)c(S(=O)(=O)NCc2ccc3c(c2)CCN3C(=O)c2ccccc2)c(C)c1	6%	1%	i	i	·	·
CC1=CC(c2ccccc2)n2nc(N3C(=O)C4CC=CCC4C3=O)nc2N1 (stereo not drawn)	8%	2.2µM*	i	i	15%	-2%
